PubChem BioAssay AID1851 (National Center for Advancing Translational Sciences (NCATS), 2009)
The campaign covered roughly 16,000 compounds. About 5,800 (36%) were called active. Inconclusive results (about 23%) are left out. The call rests on the fitted dose curve; in most records, active means well fitted curve in the direction sought with a large enough effect; inconclusive means small, poorly fitted or top-dose-only effect, or effect the other way; inactive means no such curve, though single readings can be large or run the other way. Some of the results follow.

Biological target: Cytochrome P450 2C19 (Homo sapiens) (UniProt P33261)
Sequence (P33261 whole entry, looked up): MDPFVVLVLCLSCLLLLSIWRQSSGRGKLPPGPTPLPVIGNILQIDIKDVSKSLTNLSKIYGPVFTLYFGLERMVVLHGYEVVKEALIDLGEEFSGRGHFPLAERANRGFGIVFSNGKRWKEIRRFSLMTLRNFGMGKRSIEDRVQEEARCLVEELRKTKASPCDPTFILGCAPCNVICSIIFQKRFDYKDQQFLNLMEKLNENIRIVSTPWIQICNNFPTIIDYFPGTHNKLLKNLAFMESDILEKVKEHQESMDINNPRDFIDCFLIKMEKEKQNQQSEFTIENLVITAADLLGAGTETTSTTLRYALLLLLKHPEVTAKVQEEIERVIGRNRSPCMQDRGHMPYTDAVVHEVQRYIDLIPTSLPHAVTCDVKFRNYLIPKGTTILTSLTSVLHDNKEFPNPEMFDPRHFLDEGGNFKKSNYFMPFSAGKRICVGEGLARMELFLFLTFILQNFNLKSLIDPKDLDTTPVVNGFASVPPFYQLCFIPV
Experiment: Cytochrome panel assay with activity outcomes
Conditions: recombinant CYP, pro-luciferin dealkylation, luminescence, p450-cyp2c19; series mostly up to 57.1 µM; activity, negative = inhibition: at the top concentration
On the % scale 0 is the no-effect control and ±100 the full control effect.

Structure (SMILES)	activity, negative = inhibition	AC50
Cc1nc2cnc(N(C)C)nc2n(-c2ccccc2)c1=O	5.33% (inactive)	
O=C(c1ccco1)N(CCC(c1ccccc1)c1ccco1)Cc1ccco1 (stereo not drawn)		3.98 µM (active)
C[C@H]1C[C@H]2[C@H]3CCC4=CC(=O)C=C[C@@]4(C)[C@]3(F)[C@H](O)C[C@]2(C)[C@@]1(O)C(=O)COP(=O)(O)O	18.4% [at 11.4 µM] (inactive)	
CC1(C)CC(=O)C2=C(C1)Nc1cc3c(cc1C2c1ccc(F)cc1)OCO3 (stereo not drawn)		4.47 µM (active)
NS(=O)(=O)c1cc(C(=O)O)c(O)c2ccccc12	-24.4% [at 11.4 µM] (inactive)	
Cc1ccc2nc(NC(=O)CSc3nc4c(c(=O)n3C)SC(C)C4)sc2c1 (stereo not drawn)		5.62 µM (active)
Cc1ccc(Sc2nc(C)cc(C)c2S(C)(=O)=O)cc1		3.16 µM (active)
O=C(N/N=C/c1ccc(Br)s1)c1ccccc1[N+](=O)[O-]		12.6 µM (active)
CCN(CC)c1ncnc2c1sc1nc(C)cc(C)c12		14.1 µM (active)
COc1ccc(NC(=O)N2CCCC3(CCN(C(=O)c4cc(C(F)(F)F)cc(C(F)(F)F)c4)CC3)C2)cc1	-35.4% (inactive)	
Cc1ccccc1OCC(O)Cn1c2ccccc2c2ccccc21 (stereo not drawn)		0.631 µM (active)
CCCCCOc1ccc(C(=O)NCC2(c3ccccc3)CCOCC2)cc1		7.94 µM (active)
O=C(O)Cn1ccnc1[N+](=O)[O-]	4.05% [at 11.4 µM] (inactive)	
COc1cccc(CSCC(=O)O)c1	-7.72% [at 11.4 µM] (inactive)	
CNCC[C@H](Oc1ccccc1C)c1ccccc1	-21.1% (inactive)	
O=C1C(Cl)=C(Nc2ccc(S(=O)(=O)Nc3ccccn3)cc2)C(=O)c2ccccc21		0.794 µM (active)
COc1cccc(-c2ccc3ncnc(NCc4cccs4)c3c2)c1		10 µM (active)
Cc1ccccc1C(=O)Nc1cccc(NC(=S)NC(=O)c2cccs2)c1		3.55 µM (active)
CCn1c(CSCc2ccc(C)cc2)nnc1SCC(=O)NCc1ccccc1		14.1 µM (active)
Oc1ccc(Cn2cc[nH]c2=S)cc1	5.78% (inactive)	

Structure (SMILES)	activity, negative = inhibition	AC50
CCOc1c2ccc(C(=O)NCc3ccc4c(c3)OCO4)cc2nn1CC		31.6 µM (active)
C[C@@H]1CCc2cc(F)cc3c(=O)c(C(=O)O)cn1c23	-0.104% [at 25.6 µM] (inactive)	
O=C(O)[C@@H]1CCCN1Cc1ccc2c(c1)OCO2	14.1% [at 11.4 µM] (inactive)	
NCCCCNS(=O)(=O)c1ccc2c(Cl)cccc2c1		0.00251 µM (active)
Cc1cccc(-c2n[nH]c([N+](=O)[O-])n2)c1	-14.2% (inactive)	
COc1ccc(CSC2=C(C#N)C(=O)NC3(CCCCC3)S2)cc1	-6.47% [at 11.4 µM] (inactive)	
COc1ccc(C2CC(=O)c3cnc(Nc4cc(C)cc(C)c4)nc3C2)cc1 (stereo not drawn)		11.2 µM (active)
O=C(Nc1cccc(F)c1)N1CC[C@@]2(CCCN(C(=O)c3cnccn3)C2)C1	26.6% (inactive)	
c1ccc(C(c2ccccc2)N2CCC3(CCNCC3)CC2)cc1		3.98 µM (active)
c1ccc(N2CCN(CCCOc3ccc4c(c3)OCO4)CC2)cc1		5.01 µM (active)
O=[N+]([O-])/C=C/c1cn(Cc2ccccc2)c2ccccc12		1.41 µM (active)
COc1ccccc1OCCCOc1ccc([N+](=O)[O-])cc1Cl		0.316 µM (active)
Cc1cnc(CNc2cc(-c3ccccc3Cl)ncn2)cn1	-20.8% (inactive)	
CCOC(=O)c1nnn(-c2nonc2N)c1-c1ccccc1		2.82 µM (active)
Fc1ccc(C2=Nn3c(Cc4ccccc4F)nnc3SC2)cc1		3.98 µM (active)
CCOC(=O)C1CCN(C(=O)C2CCN(c3nc4ccc(OC)cc4s3)CC2)CC1		11.2 µM (active)
COc1ccc2cc(CCC(C)=O)ccc2c1	-42.2% [at 25.6 µM] (inactive)	
CC(=O)N1CC2(CC2)CC1c1ccccc1 (stereo not drawn)	9.83% (inactive)	
Cc1nc(SCC(=O)Nc2ccc(N3CCOCC3)cc2)nc(C)c1C		25.1 µM (active)
N[C@@H](Cn1ccc(=O)n(Cc2ccccc2C(=O)O)c1=O)C(=O)O		0.1 µM (active)

Structure (SMILES)	activity, negative = inhibition	AC50
C=CCOc1c2ccc(C(=O)NC3CCCc4ccccc43)cc2nn1C (stereo not drawn)	-27.6% (inactive)	
CSc1nnc(-c2sccc2OCc2ccccc2)n1C		17.8 µM (active)
COc1ccc(/C(C)=N/NC(=O)c2ccc(N(C)C)cc2)cc1	22.2% (inactive)	
CN1CCN(c2ncc3nc(-c4ccc(Cl)cc4)c(=O)n(C4CC4)c3n2)CC1	-9.47% (inactive)	
O=C(Nc1cccc(C(F)(F)F)c1)C1CCCN1S(=O)(=O)c1cccc2cccnc12 (stereo not drawn)		11.2 µM (active)
CC[C@H](CO)NCCN[C@@H](CC)CO	22.2% [at 25.6 µM] (inactive)	
CC(=O)N1CCC[C@@]2(CCN(c3ccncc3)C2)C1	5.7% (inactive)	
CCC1(C)Cc2c(sc3nnn(CC(=O)Nc4cccc5ccccc45)c(=O)c23)CO1 (stereo not drawn)		15.8 µM (active)
Nc1nc(N)c(-c2cccc(C(F)(F)F)c2)c(Cc2cccc(C(F)(F)F)c2)n1		2.51 µM (active)
Cc1ccc(NC(=O)/C(=C/c2cccc([N+](=O)[O-])c2)NC(=O)C2CCCCC2)c(C)c1	-19.8% (inactive)	
Cc1ccc(-c2nn3c(C)nnc3c3ccccc23)cc1S(=O)(=O)NCc1ccccc1		5.01 µM (active)
CO[C@@H]1/C=C\CC(=O)N[C@@H](C)C(=O)OC[C@@H](OC)[C@H](C)CCCC(=O)OC[C@H]1C	-3.19% [at 11.4 µM] (inactive)	
CN(C)C(=O)CN(c1ccc2c(c1)OCO2)S(C)(=O)=O	-7.35% (inactive)	
Cc1ccccc1CN1C2=NCCN2C(=O)C2=C1CCN(Cc1ccccc1)C2	10.2% [at 11.4 µM] (inactive)	
CCCC1(C(=O)OC)C=C2C(=C(c3ccccc3)C(=O)C2C)CN1 (stereo not drawn)		7.94 µM (active)
Cn1sc(NC(=O)c2ccccc2)nc1=O	-23.1% (inactive)	
Cc1cc(C)nc(NC(=O)c2cccc([N+](=O)[O-])c2C)n1	-21.1% (inactive)	
C=CCNC(=O)/C(=C\c1ccc2c(c1)OCO2)NC(=O)c1ccc(Br)cc1		8.91 µM (active)
